Activity calls are given as the source filed them. Calls follow the shape of the dose curve; as a rule, active = well fitted curve in the direction sought with a large enough effect; inconclusive = small, poorly fitted or top-dose-only effect, or effect the other way, or another doubt; inactive = no such curve, though single readings can be large or run the other way.
test: qHTS of Nrf2 Activators: LOPAC Validation (AID 624149); details: Nrf2/ARE reporter cell assay; series mostly up to 46.1 µM
Description: Many diseases have some form of oxidative stress injury and ties to inflammation, causing a host of problems for the patient. The antioxidant response element (ARE) plays an important role in alleviating the harmful effects of oxidative stress. The antioxidant response element (ARE) is a transcriptional regulatory element involved in the activation of genes coding for a number of antioxidant proteins and detoxifying enzymes. These enzymes work in concert to protect tissues from oxidative insults and chemical toxicities in human hepatocytes and immune cells. The protective effects of ARE activation are primarily triggered through Nrf2 (NF-E2-related factor) binding to and activating AREs. It is known that Nrf2 controls the production of over 250 antioxidant and detoxification proteins (Hu et al., 2006), thereby protecting tissues by increasing cellular antioxidant content and suppressing inflammatory signaling pathways. The transcription factor Nrf2 is a central link between oxidative chemicals, such as phenolic antioxidants and electrophilic compounds, and the activation of ARE. Nrf2 levels are constitutively low as a consequence of its interaction with Keap1, which targets its degradation (Zipper and Mulcahy, 2002). Electrophiles react with key cysteine residues in Keap1, releasing Nrf2 and allowing its translocation to the nucleus. Once within the nucleus, Nrf2 complexes with coactivators such as p300, and binds to the AREs to induce gene transcription of cytoprotective enzymes, resulting in the prevention of toxicity. Activation of Nrf2 protects tissues by increasing cellular antioxidant content and suppressing inflammatory signaling pathways. Identifying novel and potent Nrf2 activators by using the AREc32 cell line to detect ARE activation by small molecules will lead to the identification and development of probes to study protective pathways in multiple tissues. These specific probes are essential to study the ARE pathway, and eventually to determine whether this pathway does activate genes that could protect against a host of diseases, including cardiovascular diseases, obesity, diabetes, Alzheimer's, and Parkinson's disease.
This project's aim is to identify novel and potent Nrf2 activators by using the AREc32 cell line to detect ARE activation by small molecules, which will lead to the identification and development of probes to study the ARE pathway.
NIH Chemical Genomics Center [NCGC]
NIH Molecular Libraries Probe Centers Network [MLPCN]
Assay Submitter (PI): Curtis Klaassen, University of Kansas Medical Center
5 uL of 1000 cells/well of AREc32_Fluc cells are seeded into 1536-well plate in OPTI-MEM medium with 5% FBS. The plates are incubated overnight at 37 deg C with 5% CO2. Then through pin tool transfer, 23 nL of compounds are added to each well before a 24 hr incubation at 37 deg C with 5% CO2. After the addition of 2.5 uL of Steady-Glo. the plates are kept at RT for 30 min, before they are read on the ViewLux

Q: Which outcome does the source give for `CNC(=O)[C@H]1O[C@@H](n2cnc3c(NCc4cccc(I)c4)ncnc32)[C@H](O)[C@@H]1O` here?
A: inactive

Q: Which outcome does the source give for `Nc1nc(SCc2ccc([N+](=O)[O-])cc2)c2ncn([C@@H]3O[C@H](CO)[C@@H](O)[C@H]3O)c2n1` here?
A: inactive

Q: Which outcome does the source give for `N#C/C(=C\c1ccc(O)c(O)c1)C(=O)NCc1ccccc1` here?
A: inactive

Q: With `NCC1OC(O[C@H]2[C@H](O)[C@@H](OC3C(O)C(N)CC(N)C3OC3OC(CO)C(O)C(O)C3N)O[C@@H]2CO)C(N)C(O)C1O` (stereo not given in full) as the molecule, how does the outcome read?
A: inactive

Q: Which outcome does the source give for `CN(C)CCC(c1ccc(Cl)cc1)c1ccccn1` (stereo not given) here?
A: inactive

Q: Which outcome does the source give for `NCCSSCCN` here?
A: inactive

Q: Which outcome does the source give for `CC(C)NC[C@@H](O)c1ccc(O)c(O)c1` here?
A: inactive

Q: Which outcome does the source give for `CC(=O)SCC[N+](C)(C)C` here?
A: inactive

Q: Which outcome does the source give for `CCCCCCCCCCCCCCCCCC(=O)NCC(COP(=O)([O-])OCC[N+](C)(C)C)OCC` (stereo not given) here?
A: inactive

Q: With `COc1cc(C(O)CO)ccc1OS(=O)(=O)O` (stereo not given) as the molecule, how does the outcome read?
A: inactive

Q: Which outcome does the source give for `Clc1ccc(N2CCN(Cc3c[nH]c4ncccc34)CC2)cc1` here?
A: inactive

Q: With `C=CC(N)CCC(=O)O` (stereo not given) as the molecule, how does the outcome read?
A: inactive

Q: Which outcome does the source give for `Cc1nc2sccn2c(=O)c1CCN1CCC(=C(c2ccccc2)c2ccc(F)cc2)CC1` here?
A: inactive

Q: For `NCCCS(=O)(=O)O`, which outcome is on record?
A: inactive

Q: For `O=C(O)c1cc([N+](=O)[O-])ccc1NCCCc1ccccc1`, which outcome is on record?
A: inactive

Q: With `CC(C)Cc1ccc([C@H](C)C(=O)O)cc1` as the molecule, how does the outcome read?
A: inactive

Q: Which outcome does the source give for `CN1CCc2ccccc2Cc2[nH]c3ccccc3c2CC1` here?
A: inactive

Q: With `Fc1cccc(/C=N/N=C/c2cccc(F)c2)c1` as the molecule, how does the outcome read?
A: inactive

Q: For `C[N+]1(C)CCC(OC(=O)C(c2ccccc2)c2ccccc2)CC1`, which outcome is on record?
A: inactive

Q: With `O=C(O)CC[C@@H](C(=O)O)N1C(=O)c2ccccc2C1=O` as the molecule, how does the outcome read?
A: inactive

Q: With `COc1ccccc1CNCCCCCCNCCCCCCCCNCCCCCCNCc1ccccc1OC` as the molecule, how does the outcome read?
A: inactive

Q: Which outcome does the source give for `Nc1ncnc2c1ncn2[C@@H]1O[C@H](COP(=O)(O)OP(=O)(O)OP(=O)(O)OP(=O)(O)OC[C@@H]2O[C@H](n3cnc4c(N)ncnc43)[C@@H](O)[C@H]2O)[C@@H](O)[C@H]1O` here?
A: inactive

Q: Which outcome does the source give for `CCNC(=O)[C@H]1O[C@@H](n2cnc3c(N)nc(NCCc4ccc(CCC(=O)O)cc4)nc32)[C@H](O)[C@@H]1O` here?
A: inactive

Q: With `CN(C)c1ccc(/C=C2\C(=O)Nc3ccccc32)cc1` as the molecule, how does the outcome read?
A: inactive

Q: Which outcome does the source give for `Nc1nc(Nc2ccccc2)nc2c1ncn2[C@@H]1O[C@H](CO)[C@@H](O)[C@H]1O` here?
A: inactive

Q: With `Cc1cc(NC(=O)Nc2ccc3c(ccn3C)c2)sn1` as the molecule, how does the outcome read?
A: inactive

Q: Which outcome does the source give for `CCCCCCCCCCCCCCCC(=O)OC(CC(=O)O)C[N+](C)(C)C` (stereo not given) here?
A: inactive

Q: For `O=C(c1ccc(Cl)cc1)N1CCN(c2ccc([N+](=O)[O-])c3ncccc23)CC1`, which outcome is on record?
A: inactive

Q: Which outcome does the source give for `O=C(O)/C=C/C(O)c1ccc(Cl)cc1` (stereo not given) here?
A: inactive

Q: Which outcome does the source give for `CSc1nc(N)c2ncn([C@@H]3O[C@H](COP(=O)(O)OP(=O)(O)OP(=O)(O)O)[C@@H](O)[C@H]3O)c2n1` here?
A: inactive

Q: Which outcome does the source give for `O=c1[nH]c2cc(Cl)c(Cl)cc2[nH]c1=O` here?
A: inactive

Q: For `NC(=S)c1ccc[n+]([C@@H]2O[C@@H](COP(=O)([O-])OP(=O)(O)OC[C@H]3O[C@@H](n4cnc5c(N)ncnc54)[C@H](OP(=O)(O)O)[C@@H]3O)C(O)C2O)c1` (stereo not given in full), which outcome is on record?
A: inactive

Q: For `Cc1ccc(C(=O)O[C@H](C(=O)O)[C@@H](OC(=O)c2ccc(C)cc2)C(=O)O)cc1` (tested in a mixture with another compound), which outcome is on record?
A: inactive

Q: For `COc1ccc2c(c1)CCC1C2CC[C@@]2(C)C1CC[C@@H]2NCCCCCCN1C(=O)CCC1=O` (stereo not given in full), which outcome is on record?
A: inactive

Q: For `C[N+]1(C)C2CC(OC(=O)[C@H](CO)c3ccccc3)CC1C1OC12` (stereo not given in full), which outcome is on record?
A: inactive

Q: Which outcome does the source give for `O=C(O)[C@@H]1C[C@@H](C(=O)O)N1` here?
A: inactive

Q: For `O=C(Nc1cccc(C(=O)Nc2ccc(S(=O)(=O)O)c3cc(S(=O)(=O)O)cc(S(=O)(=O)O)c23)c1)Nc1cccc(C(=O)Nc2ccc(S(=O)(=O)O)c3cc(S(=O)(=O)O)cc(S(=O)(=O)O)c23)c1`, which outcome is on record?
A: inactive

Q: Which outcome does the source give for `CN=c1nc(-c2ccccc2)n(-c2ccccc2)s1` here?
A: inactive

Q: Which outcome does the source give for `NC(=O)C(=O)O` here?
A: inactive

Q: For `CC1OC1P(=O)(O)O` (stereo not given), which outcome is on record?
A: inactive

Reference: PubChem BioAssay (NCATS)
